Measurements: ChEMBL document CHEMBL1961873, “Compounds: GSK PKIS; Assays: Nanosyn kinase panel” (2012)

Legend:
[1] = biological target: Serine/threonine-protein kinase MRCK alpha (Homo sapiens) (UniProt Q5VT25); conditions: at 0.1 µM
[2] = biological target: Serine/threonine-protein kinase MRCK alpha (Homo sapiens) (UniProt Q5VT25); conditions: at 1 µM
[3] = biological target: Serine/threonine-protein kinase MRCK beta (Homo sapiens) (UniProt Q9Y5S2); conditions: at 0.1 µM
[4] = biological target: Serine/threonine-protein kinase MRCK beta (Homo sapiens) (UniProt Q9Y5S2); conditions: at 1 µM
[5] = biological target: Ribosomal protein S6 kinase alpha-5 (Homo sapiens) (UniProt O75582); conditions: at 0.1 µM
[6] = biological target: Ribosomal protein S6 kinase alpha-5 (Homo sapiens) (UniProt O75582); conditions: at 1 µM
[7] = biological target: Ribosomal protein S6 kinase alpha-4 (Homo sapiens) (UniProt O75676); conditions: at 0.1 µM
[8] = biological target: Ribosomal protein S6 kinase alpha-4 (Homo sapiens) (UniProt O75676); conditions: at 1 µM
[9] = biological target: Ribosomal protein S6 kinase beta-1 (Homo sapiens) (UniProt P23443); conditions: at 0.1 µM
[10] = biological target: Ribosomal protein S6 kinase beta-1 (Homo sapiens) (UniProt P23443); conditions: at 1 µM

Chain of Serine/threonine-protein kinase MRCK beta (Homo sapiens) (Q9Y5S2 whole entry): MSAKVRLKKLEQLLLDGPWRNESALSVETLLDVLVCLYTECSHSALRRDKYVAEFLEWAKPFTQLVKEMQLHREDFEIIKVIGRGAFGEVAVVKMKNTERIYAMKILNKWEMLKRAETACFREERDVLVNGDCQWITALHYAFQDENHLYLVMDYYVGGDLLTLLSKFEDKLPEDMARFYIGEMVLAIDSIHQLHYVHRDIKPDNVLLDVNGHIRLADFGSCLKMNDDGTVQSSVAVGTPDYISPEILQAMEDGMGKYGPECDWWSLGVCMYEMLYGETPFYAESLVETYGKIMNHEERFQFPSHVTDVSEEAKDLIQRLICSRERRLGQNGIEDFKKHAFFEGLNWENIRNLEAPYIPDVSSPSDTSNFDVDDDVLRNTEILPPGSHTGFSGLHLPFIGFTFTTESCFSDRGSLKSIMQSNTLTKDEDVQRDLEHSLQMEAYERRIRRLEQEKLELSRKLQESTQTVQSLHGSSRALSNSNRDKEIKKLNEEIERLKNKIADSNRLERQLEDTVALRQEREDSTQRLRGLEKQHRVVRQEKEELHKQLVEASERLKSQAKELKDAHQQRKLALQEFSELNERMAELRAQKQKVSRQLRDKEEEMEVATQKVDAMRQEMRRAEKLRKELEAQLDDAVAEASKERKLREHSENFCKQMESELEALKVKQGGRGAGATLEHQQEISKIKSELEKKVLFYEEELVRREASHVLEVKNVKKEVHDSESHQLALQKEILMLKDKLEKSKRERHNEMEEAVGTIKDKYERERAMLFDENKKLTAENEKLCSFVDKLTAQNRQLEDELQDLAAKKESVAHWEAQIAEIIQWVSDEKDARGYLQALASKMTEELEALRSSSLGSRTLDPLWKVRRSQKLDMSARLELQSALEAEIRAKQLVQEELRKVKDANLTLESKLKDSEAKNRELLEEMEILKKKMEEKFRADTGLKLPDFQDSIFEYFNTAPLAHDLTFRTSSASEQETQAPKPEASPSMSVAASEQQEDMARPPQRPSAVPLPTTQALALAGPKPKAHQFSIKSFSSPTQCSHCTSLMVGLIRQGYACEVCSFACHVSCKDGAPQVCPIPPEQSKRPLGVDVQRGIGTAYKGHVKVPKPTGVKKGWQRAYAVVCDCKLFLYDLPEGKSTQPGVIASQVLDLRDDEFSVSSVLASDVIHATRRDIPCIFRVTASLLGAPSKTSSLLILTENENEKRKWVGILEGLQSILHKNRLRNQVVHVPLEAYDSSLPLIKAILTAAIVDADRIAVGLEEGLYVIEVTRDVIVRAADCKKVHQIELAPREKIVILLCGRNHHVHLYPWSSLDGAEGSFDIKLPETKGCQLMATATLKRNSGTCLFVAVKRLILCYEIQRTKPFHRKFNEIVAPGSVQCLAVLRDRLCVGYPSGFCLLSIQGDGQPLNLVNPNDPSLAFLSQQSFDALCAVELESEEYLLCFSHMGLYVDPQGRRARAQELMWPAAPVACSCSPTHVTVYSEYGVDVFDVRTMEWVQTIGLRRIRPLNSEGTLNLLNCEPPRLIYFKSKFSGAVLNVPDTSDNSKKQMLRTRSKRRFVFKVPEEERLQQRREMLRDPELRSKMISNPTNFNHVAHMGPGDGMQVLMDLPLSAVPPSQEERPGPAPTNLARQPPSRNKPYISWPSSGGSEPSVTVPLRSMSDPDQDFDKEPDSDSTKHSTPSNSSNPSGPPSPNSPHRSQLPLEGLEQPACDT
Chain of Ribosomal protein S6 kinase alpha-5 (Homo sapiens) (O75582 whole entry, looked up): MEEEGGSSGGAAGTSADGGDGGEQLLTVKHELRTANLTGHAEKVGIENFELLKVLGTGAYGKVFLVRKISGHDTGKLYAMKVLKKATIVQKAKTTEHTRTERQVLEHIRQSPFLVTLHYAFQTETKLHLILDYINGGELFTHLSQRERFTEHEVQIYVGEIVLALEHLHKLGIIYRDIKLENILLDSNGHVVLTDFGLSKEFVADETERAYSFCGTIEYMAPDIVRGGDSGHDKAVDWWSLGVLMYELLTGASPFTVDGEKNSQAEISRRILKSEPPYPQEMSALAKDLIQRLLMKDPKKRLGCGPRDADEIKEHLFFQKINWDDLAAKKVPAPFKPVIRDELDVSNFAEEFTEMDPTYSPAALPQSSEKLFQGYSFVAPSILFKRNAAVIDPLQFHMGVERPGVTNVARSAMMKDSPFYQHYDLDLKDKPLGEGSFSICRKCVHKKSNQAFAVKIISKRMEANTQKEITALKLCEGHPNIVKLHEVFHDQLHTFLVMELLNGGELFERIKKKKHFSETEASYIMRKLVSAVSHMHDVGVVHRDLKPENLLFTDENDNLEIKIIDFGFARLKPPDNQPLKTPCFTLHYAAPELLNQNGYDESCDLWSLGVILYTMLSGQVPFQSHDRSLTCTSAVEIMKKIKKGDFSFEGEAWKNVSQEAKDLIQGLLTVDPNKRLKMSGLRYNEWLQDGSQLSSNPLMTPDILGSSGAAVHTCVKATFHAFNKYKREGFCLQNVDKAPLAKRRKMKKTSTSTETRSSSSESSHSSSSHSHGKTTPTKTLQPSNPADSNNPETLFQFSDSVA
Chain of Ribosomal protein S6 kinase beta-1 (Homo sapiens) (P23443 whole entry, looked up): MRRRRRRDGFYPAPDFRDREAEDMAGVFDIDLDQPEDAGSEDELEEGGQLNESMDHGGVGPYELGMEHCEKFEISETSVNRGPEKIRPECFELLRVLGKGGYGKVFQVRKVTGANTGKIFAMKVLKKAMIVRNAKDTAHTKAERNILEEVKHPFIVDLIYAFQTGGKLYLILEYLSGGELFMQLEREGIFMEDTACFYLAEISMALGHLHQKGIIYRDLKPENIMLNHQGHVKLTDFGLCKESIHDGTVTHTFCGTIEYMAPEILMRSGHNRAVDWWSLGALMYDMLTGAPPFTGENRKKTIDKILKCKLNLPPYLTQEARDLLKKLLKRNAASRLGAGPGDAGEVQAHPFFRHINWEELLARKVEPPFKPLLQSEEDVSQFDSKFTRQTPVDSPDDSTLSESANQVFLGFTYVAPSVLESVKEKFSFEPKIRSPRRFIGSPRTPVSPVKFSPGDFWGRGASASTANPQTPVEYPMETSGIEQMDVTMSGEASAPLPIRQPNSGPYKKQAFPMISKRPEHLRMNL
Chain of Serine/threonine-protein kinase MRCK alpha (Homo sapiens) (Q5VT25 whole entry): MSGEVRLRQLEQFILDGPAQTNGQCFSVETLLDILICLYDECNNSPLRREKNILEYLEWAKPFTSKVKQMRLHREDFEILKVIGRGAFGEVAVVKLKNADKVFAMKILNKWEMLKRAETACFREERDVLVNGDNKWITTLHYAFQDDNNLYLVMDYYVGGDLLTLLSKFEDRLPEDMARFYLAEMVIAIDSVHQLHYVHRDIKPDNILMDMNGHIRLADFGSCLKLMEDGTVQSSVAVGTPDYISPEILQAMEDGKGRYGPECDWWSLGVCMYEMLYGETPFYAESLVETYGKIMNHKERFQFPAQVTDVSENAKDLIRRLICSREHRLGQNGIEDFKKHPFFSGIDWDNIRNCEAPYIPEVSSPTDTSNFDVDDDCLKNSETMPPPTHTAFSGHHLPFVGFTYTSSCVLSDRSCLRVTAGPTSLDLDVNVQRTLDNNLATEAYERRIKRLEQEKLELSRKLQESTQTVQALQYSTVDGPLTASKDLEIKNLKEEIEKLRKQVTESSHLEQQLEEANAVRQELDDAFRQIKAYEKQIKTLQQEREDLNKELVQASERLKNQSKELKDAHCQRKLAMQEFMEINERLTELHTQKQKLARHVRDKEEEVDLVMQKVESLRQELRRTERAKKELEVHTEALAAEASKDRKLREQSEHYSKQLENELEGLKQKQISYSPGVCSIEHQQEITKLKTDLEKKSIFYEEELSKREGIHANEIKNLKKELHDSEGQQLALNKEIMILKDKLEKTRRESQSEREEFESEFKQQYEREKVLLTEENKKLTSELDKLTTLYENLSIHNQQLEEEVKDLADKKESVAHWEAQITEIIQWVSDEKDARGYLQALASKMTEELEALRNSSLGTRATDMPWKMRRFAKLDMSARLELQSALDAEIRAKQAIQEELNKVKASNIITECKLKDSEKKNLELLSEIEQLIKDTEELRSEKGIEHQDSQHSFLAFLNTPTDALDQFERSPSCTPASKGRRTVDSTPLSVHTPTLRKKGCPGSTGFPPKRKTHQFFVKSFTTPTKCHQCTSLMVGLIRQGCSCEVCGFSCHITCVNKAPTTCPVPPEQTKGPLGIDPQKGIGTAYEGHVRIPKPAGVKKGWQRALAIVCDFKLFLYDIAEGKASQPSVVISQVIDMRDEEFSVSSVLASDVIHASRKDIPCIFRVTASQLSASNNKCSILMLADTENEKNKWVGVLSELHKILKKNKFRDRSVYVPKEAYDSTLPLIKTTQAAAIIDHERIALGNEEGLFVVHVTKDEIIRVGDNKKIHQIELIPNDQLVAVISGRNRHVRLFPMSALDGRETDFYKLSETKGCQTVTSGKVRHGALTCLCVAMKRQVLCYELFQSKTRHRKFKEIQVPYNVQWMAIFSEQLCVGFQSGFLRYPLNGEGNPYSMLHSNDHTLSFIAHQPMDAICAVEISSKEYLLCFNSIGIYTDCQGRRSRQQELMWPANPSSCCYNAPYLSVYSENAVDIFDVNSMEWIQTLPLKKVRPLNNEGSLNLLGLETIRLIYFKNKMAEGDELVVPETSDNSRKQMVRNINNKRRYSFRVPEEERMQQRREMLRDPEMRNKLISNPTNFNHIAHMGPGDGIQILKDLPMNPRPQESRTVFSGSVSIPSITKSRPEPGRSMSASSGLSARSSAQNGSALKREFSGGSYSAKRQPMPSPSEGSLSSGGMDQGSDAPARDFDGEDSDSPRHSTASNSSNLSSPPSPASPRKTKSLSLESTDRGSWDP

CCn1c(-c2nonc2N)nc2c(C#CC(C)(C)O)nc(OC[C@H](N)c3ccccc3)cc21
inhibition [1]: 11.8%
inhibition [2]: 36.3%
inhibition [3]: 3.04%
inhibition [4]: 26.6%
inhibition [5]: 3.37%
inhibition [6]: 17.7%
inhibition [7]: 3.75%
inhibition [8]: 20.5%
inhibition [9]: 4.66%
inhibition [10]: 33.1%

CCn1c(-c2nonc2N)nc2c(C#CC(C)(C)O)ncc(OC3CCNCC3)c21
inhibition [1]: 8.47%
inhibition [2]: 33.8%
inhibition [3]: 2.8%
inhibition [4]: 22.5%
inhibition [5]: 2.46%
inhibition [6]: 11.8%
inhibition [7]: 3.66%
inhibition [8]: 14.9%
inhibition [9]: 4.92%
inhibition [10]: 26.5%

CNC(=O)c1cccc(C#Cc2cncnc2Nc2ccc(OCc3cccc(F)c3)c(Cl)c2)c1
inhibition [1]: -0.5%
inhibition [2]: 1.42%
inhibition [3]: -0.81%
inhibition [4]: -3.2%
inhibition [5]: -0.16%
inhibition [6]: -0.2%
inhibition [7]: 0.45%
inhibition [8]: 1.97%
inhibition [9]: 0.88%
inhibition [10]: 0.77%

O=C(O[C@H]1CN[C@H](C#Cc2cc3ncnc(Nc4ccc(Cc5ccccc5)cc4)c3s2)C1)N1CCOCC1
inhibition [1]: -1.95%
inhibition [2]: 0.21%
inhibition [3]: 1.54%
inhibition [4]: 4.12%
inhibition [5]: 4.51%
inhibition [6]: 3.65%
inhibition [7]: 3.21%
inhibition [8]: 3.94%
inhibition [9]: 1.97%
inhibition [10]: 1.38%

CN1CCC(n2cnc(-c3ccc(F)cc3)c2-c2ccnc(Nc3ccccc3)n2)CC1
inhibition [1]: 0.81%
inhibition [2]: 10.7%
inhibition [3]: 1.12%
inhibition [4]: 2.04%
inhibition [5]: 1.99%
inhibition [6]: 3.4%
inhibition [7]: 1.72%
inhibition [8]: 3.56%
inhibition [9]: 0.19%
inhibition [10]: 1.05%

c1ccc(COc2ccc(Nc3ncnc4ccc(-c5ccco5)cc34)cc2)cc1
inhibition [1]: -3.21%
inhibition [2]: -2.24%
inhibition [3]: 0.9%
inhibition [4]: -0.9%
inhibition [5]: 0.07%
inhibition [6]: -1.17%
inhibition [7]: 2.09%
inhibition [8]: 1.67%
inhibition [9]: 0.5%
inhibition [10]: 0.07%

CCOc1ccc2c(-c3ccnc(Nc4cccc(C(F)(F)F)c4)n3)cnn2n1
inhibition [1]: -4.67%
inhibition [2]: -1.89%
inhibition [3]: -0.48%
inhibition [4]: -1.84%
inhibition [5]: 0.66%
inhibition [6]: -1.09%
inhibition [7]: 1.4%
inhibition [8]: -0.01%
inhibition [9]: 0.31%
inhibition [10]: -0.17%

Nc1ncc(-c2cccc(S(N)(=O)=O)c2)c2scc(-c3ccc(F)c(Cl)c3)c12
inhibition [1]: -3.16%
inhibition [2]: 7.9%
inhibition [3]: 0.86%
inhibition [4]: 0.71%
inhibition [5]: 2.3%
inhibition [6]: 0.77%
inhibition [7]: 3.08%
inhibition [8]: 2.86%
inhibition [9]: 1.63%
inhibition [10]: 0.72%

c1cc(-c2cnn3nc(N4CCOCC4)ccc23)nc(NC2CC2)n1
inhibition [1]: 0.21%
inhibition [2]: -0.69%
inhibition [3]: 0.92%
inhibition [4]: 0.61%
inhibition [5]: 3.83%
inhibition [6]: 3.75%
inhibition [7]: 0.89%
inhibition [8]: 6.24%
inhibition [9]: 1.29%
inhibition [10]: 3.7%

Cc1cccc(Nc2ncc(-c3ccccc3)o2)c1
inhibition [1]: 7.36%
inhibition [2]: 8.12%
inhibition [3]: 0.54%
inhibition [4]: 4.56%
inhibition [5]: 2.55%
inhibition [6]: 6.07%
inhibition [7]: 1.23%
inhibition [8]: 8.07%
inhibition [9]: 1.43%
inhibition [10]: 3.89%

Fc1ccc(-c2nn3ccccc3c2-c2ccncc2)cc1
inhibition [1]: 1.08%
inhibition [2]: 3.93%
inhibition [3]: 1.99%
inhibition [4]: 4.92%
inhibition [5]: 4.62%
inhibition [6]: 5.97%
inhibition [7]: 5.06%
inhibition [8]: 6.2%
inhibition [9]: 1.21%
inhibition [10]: 2.15%

Cc1cccc2c1NC(=O)/C2=N\Nc1ccc(S(N)(=O)=O)cc1
inhibition [1]: -1.02%
inhibition [2]: -1.52%
inhibition [3]: 1.33%
inhibition [4]: 2.51%
inhibition [5]: 2.97%
inhibition [6]: 4.06%
inhibition [7]: 1.89%
inhibition [8]: 3.82%
inhibition [9]: 1.66%
inhibition [10]: 2.26%

CN(C)CCOc1ccc(-c2nc(-c3ccncc3)c(-c3ccc4c(c3)CC/C4=N\O)[nH]2)cc1
inhibition [1]: -0.58%
inhibition [2]: 0.77%
inhibition [3]: 0.46%
inhibition [4]: 0.41%
inhibition [5]: 3.39%
inhibition [6]: 7.59%
inhibition [7]: 2.36%
inhibition [8]: 4.48%
inhibition [9]: 1.37%
inhibition [10]: 1.71%

CNC(=O)c1cncc(/C=C/c2ccccc2Cl)c1
inhibition [1]: 1.52%
inhibition [2]: 2.33%
inhibition [3]: -0.05%
inhibition [4]: 0.26%
inhibition [5]: 3.05%
inhibition [6]: 3.68%
inhibition [7]: 1.83%
inhibition [8]: 1.78%
inhibition [9]: 0.27%
inhibition [10]: 0.23%

CC1=C(C(=O)Nc2cc(Cl)c3[nH]ncc3c2)C(c2ccc(C(F)(F)F)cc2)CC(=O)N1 (stereo not given)
inhibition [1]: 17.2%
inhibition [2]: 64.6%
inhibition [3]: 23.8%
inhibition [4]: 65.5%
inhibition [5]: 56.3%
inhibition [6]: 81.7%
inhibition [7]: 32.4%
inhibition [8]: 68.9%
inhibition [9]: 8.47%
inhibition [10]: 41.7%

O=S(=O)(CCNCc1ccc(-c2ccc3ncnc(Nc4ccc(OCc5cccc(F)c5)c(Cl)c4)c3c2)o1)c1ccccc1
inhibition [1]: -4.06%
inhibition [2]: 0.31%
inhibition [3]: 0.71%
inhibition [4]: -0.02%
inhibition [5]: 4.86%
inhibition [6]: 4.66%
inhibition [7]: 3.43%
inhibition [8]: 3.05%
inhibition [9]: 1.88%
inhibition [10]: 2.98%

Cc1ccc(O)cc1Nc1ccnc2cc(-c3ccccn3)ccc12
inhibition [1]: 0.02%
inhibition [2]: -2.04%
inhibition [3]: 1.37%
inhibition [4]: 0.2%
inhibition [5]: 4.25%
inhibition [6]: 3.29%
inhibition [7]: 0.94%
inhibition [8]: 2.96%
inhibition [9]: 1.62%
inhibition [10]: 1.87%

CC(C)COC(=O)c1ccc2c(c1)/C(=C/Nc1ccc(S(N)(=O)=O)cc1)C(=O)N2
inhibition [1]: 3.02%
inhibition [2]: 6.98%
inhibition [3]: 3.62%
inhibition [4]: 12.7%
inhibition [5]: 3.88%
inhibition [6]: 11.6%
inhibition [7]: 5.45%
inhibition [8]: 20.9%
inhibition [9]: 3%
inhibition [10]: 18.1%

CCNC(=O)O[C@H]1CN[C@H](C#Cc2cc3ncnc(Nc4ccc(OCc5cccc(F)c5)c(Cl)c4)c3s2)C1
inhibition [1]: 0.37%
inhibition [2]: -0.19%
inhibition [3]: 1.07%
inhibition [4]: 0.37%
inhibition [5]: 3.18%
inhibition [6]: 2.55%
inhibition [7]: 1.61%
inhibition [8]: 2.66%
inhibition [9]: 1.69%
inhibition [10]: 1.78%

Cc1ccc2c(-c3ccnc(Nc4ccccc4)n3)c(-c3ccc(F)cc3)nn2n1
inhibition [1]: 1.01%
inhibition [2]: 7.71%
inhibition [3]: 1.04%
inhibition [4]: 1.94%
inhibition [5]: 3.46%
inhibition [6]: 3.65%
inhibition [7]: 0.97%
inhibition [8]: 3.78%
inhibition [9]: 1.87%
inhibition [10]: 3.16%

CS(=O)(=O)CCNCc1ccc(-c2ccc3ncnc(Nc4ccc(OCc5ccccc5)c(C(F)(F)F)c4)c3c2)o1
inhibition [1]: -6.32%
inhibition [2]: -1.92%
inhibition [3]: -0.98%
inhibition [4]: -1.25%
inhibition [5]: 8.24%
inhibition [6]: 6.53%
inhibition [7]: 1.86%
inhibition [8]: 0.65%
inhibition [9]: 1.21%
inhibition [10]: 1.16%

Fc1cccc(COc2ccc(Nc3ncnc4sc(-c5ccco5)cc34)cc2Cl)c1
inhibition [1]: -3.73%
inhibition [2]: -2.22%
inhibition [3]: -0.66%
inhibition [4]: -0.82%
inhibition [5]: 8.97%
inhibition [6]: 7.53%
inhibition [7]: 2.45%
inhibition [8]: 1.61%
inhibition [9]: 1.01%
inhibition [10]: 1.47%

COC(=O)Nc1nc2ccc(Oc3ccc(NC(=O)Nc4cccc(Cl)c4)cc3)cc2[nH]1
inhibition [1]: -2.43%
inhibition [2]: -0.92%
inhibition [3]: -0.72%
inhibition [4]: -1.4%
inhibition [5]: 0.39%
inhibition [6]: -1.18%
inhibition [7]: 0.82%
inhibition [8]: -0.55%
inhibition [9]: 0.63%
inhibition [10]: 0.82%

CCCN1CCC(c2ccc(Nc3nc(Nc4cc(F)ccc4C(N)=O)c4cc[nH]c4n3)c(OC)c2)CC1
inhibition [1]: 2.45%
inhibition [2]: 30.4%
inhibition [3]: 1.71%
inhibition [4]: 23.3%
inhibition [5]: 2.89%
inhibition [6]: 8.65%
inhibition [7]: 2.82%
inhibition [8]: 12%
inhibition [9]: 2.27%
inhibition [10]: 7.03%

[O-][S+]1CCN(Cc2ccc(-c3ccc4ncnc(Nc5ccc(OCc6cccc(F)c6)c(Cl)c5)c4c3)o2)CC1
inhibition [1]: -1.31%
inhibition [2]: -1.3%
inhibition [3]: -0.28%
inhibition [4]: -0.43%
inhibition [5]: 3.5%
inhibition [6]: 3.71%
inhibition [7]: 3.38%
inhibition [8]: 4.98%
inhibition [9]: 2.86%
inhibition [10]: 3.84%

CC(=O)Nc1cccc(C#Cc2cncnc2Nc2ccc(OCc3cccc(F)c3)c(Cl)c2)c1
inhibition [1]: 1.39%
inhibition [2]: 0.82%
inhibition [3]: 1.53%
inhibition [4]: 1.93%
inhibition [5]: -3.6%
inhibition [6]: -3.85%
inhibition [7]: 1.16%
inhibition [8]: 2.5%
inhibition [9]: 2.04%
inhibition [10]: 2.07%

c1ccc(-c2nc3n(c2-c2ccc4c(c2)OCO4)CCC3)nc1
inhibition [1]: 1.51%
inhibition [2]: -0.39%
inhibition [3]: 1.65%
inhibition [4]: 4.63%
inhibition [5]: 8.97%
inhibition [6]: 8.14%
inhibition [7]: 5.25%
inhibition [8]: 6.79%
inhibition [9]: 1.12%
inhibition [10]: 0.67%

CCn1c(-c2nonc2N)nc2cnc(Oc3cccc(NC(=O)c4ccc(N(C)C)cc4)c3)cc21
inhibition [1]: 7.29%
inhibition [2]: 53.4%
inhibition [3]: 17%
inhibition [4]: 62.9%
inhibition [5]: 60.2%
inhibition [6]: 80.5%
inhibition [7]: 61.2%
inhibition [8]: 79%
inhibition [9]: 71.7%
inhibition [10]: 90.4%
